AMA1 RON2 block – AMA1-RON2 (P. falciparum) interaction inhibition. Potency, µM (series often up to 58.2 µM), without a hit: top-dose activity change, negative = inhibition, most hits filed as inhibitors. AlphaScreen AMA1-biotinylated RON2 peptide binding. actives 0.2% (n = 360,000);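 also: 0% = vehicle wells and -100% = peptide control; nearly all actives have a fitted effect of over 45% in size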
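AMA1 (3D7) with his tag at 25 nM final met compounds first, then biotinylated RON2 peptide at 25 nM; detection used donor plus acceptor beads, 10 µg/mL apiece, read by AlphaScreen after 30 min at room temperature.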
Pf growth 96h – P. falciparum growth inhibition at 96 hour, primary screen for plastid delayed-death inhibitors. P. falciparum luciferase reporter growth, 96 h. Potency, µM (doses to about 28.7 µM), for the others: top-dose activity change, negative = inhibition, most hits filed as inhibitors. actives 6.9% (n = 320,000)
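Plates of compound plus infected erythrocytes (2% hematocrit, 0.05% parasitemia final) incubate 96 hours, 37 C, 5% CO2. Detection reagent added; reduced luminescence from the parasites' luciferase reporter flags inhibition.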
HCV inhibitor – blocks hepatitis C virus; Huh7.5.1 HCVcc-Cre infection, luciferase reporter, 44 h; Potency, µM (series often up to 41.8 µM), without a hit: at the top dose activity change, negative = inhibition, actives largely listed as inhibitors; actives 3.4% (n = 340,000); AID 651820
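Cells seeded at 1,000/well and cultured 4 h, then compounds added followed by HCVcc-Cre virus (~0.5 moi). After 44 h further culture, luciferase substrate was added, plates held 15 min at room temperature, and luminescence read for 15 sec.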
Pf growth 48h – P. falciparum growth inhibition at 48 hours (one generation). actives 5.9% (n = 310,000). P. falciparum luciferase growth in erythrocytes, 48 h. Potency, µM (doses to about 28.7 µM), without a hit: at the top dose activity change, negative = inhibition, actives largely listed as inhibitors
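Here the parasites carry a stable luciferase gene and grow inside erythrocytes in Albumax-based RPMI medium with compound for one erythrocytic cycle. Activity is scored as loss of luminescent signal.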
* hit, by the source's call; [ ] = another dose, or the depositor's remark. An excerpt weighted towards active compounds, which were near 11% of everything screened. Calls follow the shape of the dose curve; as a rule, active = well fitted curve in the direction sought with a large enough effect; inconclusive = small, poorly fitted or top-dose-only effect, or another doubt; inactive = no such curve, though single readings can be large; an effect the other way counts as inactive or inconclusive. Unless noted, % is scaled to controls: 0 for no effect and ±100 for the full control effect; potency is read from the fitted curve at half-maximal effect.

How did COCCN(C(=O)CSc1nnc(-c2cccc(OC)c2)n1C)c1c(N)n(Cc2ccccc2)c(=O)[nH]c1=O do in these assays?
Pf growth 96h: -4%; Pf growth 48h: 19%

Results for Cc1ccc(S(=O)(=O)NC(=O)Nc2c(C)n(C)n(-c3ccccc3)c2=O)cc1 ?
AMA1 RON2 block: 8%; Pf growth 96h: 12µM*; HCV inhibitor: 11%; Pf growth 48h: 10%

What do the screens show for `Cc1ccccc1CC1(CO)CCCN(C(=O)CCN2CCCO2)C1` (stereo unspecified)?
AMA1 RON2 block: -7%; Pf growth 96h: 2.6µM*; HCV inhibitor: 18%; Pf growth 48h: 5%

Results for Cc1ccc(Sc2c(C(=O)Nc3ccc(F)cc3F)c(C(F)(F)F)nn2C)cc1 ?
AMA1 RON2 block: 25%; Pf growth 96h: inconclusive; HCV inhibitor: -2%; Pf growth 48h: inconclusive

Results for O=C(NCC(c1ccco1)N1CCCC1)c1cn(-c2ccccc2)nc1-c1ccc(F)cc1 (stereo unspecified) ?
AMA1 RON2 block: -16%; Pf growth 96h: 8.3µM*; HCV inhibitor: inconclusive; Pf growth 48h: inconclusive

How did COc1ccc(C(=O)C2CCCN(S(=O)(=O)c3ccc(C(C)=O)cc3)C2)c(C)c1 (stereo unspecified) do in these assays?
AMA1 RON2 block: -4%; Pf growth 96h: 0%; HCV inhibitor: 10µM*; Pf growth 48h: 5%

What do the screens show for `Cc1ccc(O)c(NC(=S)NC(=O)c2ccccc2Cl)c1`?
AMA1 RON2 block: 1%; Pf growth 96h: 4%; HCV inhibitor: 4%; Pf growth 48h: 25%

How did CC(C)NC(=O)c1onc(CSc2ccc(Cl)cc2)c1C(=O)NC(C)C do in these assays?
AMA1 RON2 block: 8%; Pf growth 96h: 3.3µM*; HCV inhibitor: inconclusive; Pf growth 48h: 5.2µM*

What do the screens show for `Cn1c(=O)c2c(nc(CN3CCN(Cc4ccccc4)CC3)n2Cc2ccc(Cl)cc2)n(C)c1=O`?
AMA1 RON2 block: -5%; Pf growth 96h: 2.6µM*; HCV inhibitor: inconclusive

What do the screens show for `Cc1ccc(NC(CC(=O)c2ccccc2)c2ccc(F)cc2)cc1` (stereo unspecified)?
AMA1 RON2 block: -12%; Pf growth 96h: 46%; HCV inhibitor: 8%; Pf growth 48h: 36%

What do the screens show for `O=S(=O)(Nc1ccc(N2CCCCC2)cc1)c1ccc(F)c(F)c1`?
AMA1 RON2 block: -11%[11.6 µM]; Pf growth 96h: 5%; HCV inhibitor: -8%; Pf growth 48h: 27%

How did Cc1nn2c(N3CCN(C)CC3)c3c(nc2c1-c1ccccc1)CCCC3 do in these assays?
AMA1 RON2 block: 2%; Pf growth 96h: 9.3µM*; HCV inhibitor: -3%; Pf growth 48h: 66%

What do the screens show for `CCc1nc(C)cn1S(=O)(=O)c1cc(C)c(OC)c(C)c1C`?
AMA1 RON2 block: -4%; Pf growth 96h: 4%; HCV inhibitor: 2.8µM*

Results for OCc1cc(-c2ccc(Cl)c(Cl)c2)on1 ?
AMA1 RON2 block: 11%; Pf growth 96h: 7%; HCV inhibitor: -8%; Pf growth 48h: 19%

Results for Cn1cc(CCNC(=O)CC2C(=O)NCCN2CC(c2ccccc2)c2ccccc2)cn1 (stereo unspecified) ?
AMA1 RON2 block: 4%; Pf growth 96h: inconclusive; HCV inhibitor: 12%; Pf growth 48h: -19%

How did O=C(O)c1ccc(SCc2ccccc2)nc1 do in these assays?
AMA1 RON2 block: 0%; HCV inhibitor: 18%

What do the screens show for `Cc1cccc2sc(NC(=O)c3ccc(NS(=O)(=O)c4cccs4)cc3)nc12`?
AMA1 RON2 block: -6%; Pf growth 96h: -28%; HCV inhibitor: inconclusive; Pf growth 48h: -20%

How did Cc1ccc(N(C)S(=O)(=O)c2cccc(C(=O)Nc3ccc(C)cn3)c2)cc1 do in these assays?
AMA1 RON2 block: 20%; Pf growth 96h: 5.2µM*; HCV inhibitor: inconclusive; Pf growth 48h: 2.1µM*

Results for Cc1ccc(/C=C2\SC(=S)N(CCCC(=O)N3CCOCC3)C2=O)cc1 ?
AMA1 RON2 block: -10%; Pf growth 96h: -21%; HCV inhibitor: 2%; Pf growth 48h: 13µM*

What do the screens show for `Cc1cccc(NC(=O)Cc2nc(-c3c[nH]c(C(=O)N4CCCC4)c3)cs2)c1`?
AMA1 RON2 block: 7%; Pf growth 96h: inconclusive; HCV inhibitor: inconclusive; Pf growth 48h: 12µM*

What do the screens show for `Cc1ccccc1-n1ncc2c([N+](=O)[O-])cc([N+](=O)[O-])cc21`?
AMA1 RON2 block: inconclusive; Pf growth 96h: inconclusive; HCV inhibitor: 7.9µM*; Pf growth 48h: 9.3µM*

How did COc1ccc(CCNc2ccc([N+](=O)[O-])cn2)cc1 do in these assays?
AMA1 RON2 block: 9%; Pf growth 96h: 13µM*; HCV inhibitor: inconclusive; Pf growth 48h: inconclusive

Results for CC(C)NS(=O)(=O)c1ccc(OCC(=O)N2CCN(Cc3ccc4c(c3)OCO4)CC2)c(Cl)c1 ?
AMA1 RON2 block: 2%; HCV inhibitor: 11µM*; Pf growth 48h: inconclusive

What do the screens show for `CCOc1ccc(NC(=O)[C@@H](NC(=O)c2ccccc2Br)C(C)C)cc1`?
AMA1 RON2 block: 11%; Pf growth 96h: 15µM*; HCV inhibitor: -7%

What do the screens show for `COc1ccc(N(C)S(=O)(=O)c2cccc(C(=O)N3CCN(Cc4ccc5c(c4)OCO5)CC3)c2)cc1`?
AMA1 RON2 block: -25%; Pf growth 96h: 13µM*; HCV inhibitor: inconclusive; Pf growth 48h: inconclusive

What do the screens show for `CN1CCN(C(=O)c2ccc(CSc3ccc(Cl)cc3)cc2)CC1`?
AMA1 RON2 block: 1%; Pf growth 96h: 4%; HCV inhibitor: inconclusive; Pf growth 48h: 9%

What do the screens show for `O=C(NCC1CCCCC1)c1cc2ccccc2cc1O`?
AMA1 RON2 block: 28%; Pf growth 96h: 1.7µM*; HCV inhibitor: 13µM*; Pf growth 48h: 1.3µM*

Results for CCC1=Nc2cc(C(=O)N3CCC4(CC3)OCCO4)ccc2Sc2ccc(C)cc21 ?
AMA1 RON2 block: -4%; Pf growth 96h: -26%; HCV inhibitor: -1%; Pf growth 48h: 10µM*

How did O=C(c1ccccc1Oc1ccccc1)N1CCN(c2ccccc2)CC1 do in these assays?
AMA1 RON2 block: -4%; Pf growth 96h: 15µM*; HCV inhibitor: -28%; Pf growth 48h: inconclusive

What do the screens show for `CCn1cc(C(=O)NCc2ccc3c(c2)OCO3)c(=O)c2cc(S(=O)(=O)N3CCOCC3)ccc21`?
AMA1 RON2 block: 5%; Pf growth 96h: inconclusive; HCV inhibitor: 7%; Pf growth 48h: inconclusive

What do the screens show for `CCOCCCN(C(=O)c1snc(C(N)=O)c1N)C(C(=O)NC1CCCC1)c1ccc(OC)cc1` (stereo unspecified)?
AMA1 RON2 block: -2%; Pf growth 96h: 5%; HCV inhibitor: -2%; Pf growth 48h: 8.3µM*

What do the screens show for `COc1ccc(CCNC(=O)CSc2nncn2N)cc1OC`?
AMA1 RON2 block: -3%; HCV inhibitor: 22%; Pf growth 48h: 28%

How did COCC1CCN(C(=O)C2CCC(=O)N(C3CCCCCC3)C2)CC1 (stereo unspecified) do in these assays?
AMA1 RON2 block: 0%; Pf growth 96h: inconclusive; Pf growth 48h: 1%

What do the screens show for `COc1ccc(-n2nnnc2S(=O)(=O)Cc2ccc(C(=O)O)cc2)cc1`?
AMA1 RON2 block: -3%; Pf growth 96h: 25%; HCV inhibitor: -15%; Pf growth 48h: inconclusive
